For 45 compounds, growth results are on record in PubChem BioAssay (NCI).

Test systems include HL-60(TB) leukemia; A549/ATCC NSCLC; 786-0 renal; DU-145 prostate; SF-268 CNS; SF-539 CNS; SNB-75 CNS; SNB-19 CNS; UACC-62 melanoma; SN12C renal; TK-10 renal; ACHN renal; OVCAR-8 ovarian; OVCAR-5 ovarian; OVCAR-3 ovarian; NCI/ADR-RES ovarian; T-47D breast; MDA-MB-435 melanoma; MCF7 breast.
Assay in all cases: NCI-60 one-dose screen, 48 h (100 = growth as untreated, 0 = no growth, -100 = all killed)
Details in all cases: 10 µM unless noted

The panel holds about 83,000 compounds, 20% with a hit somewhere; the sample as a whole holds those more often.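 A percent growth of 40 corresponds to 60% growth inhibition; 0 means no net growth; -100 means all cells died. Active threshold: below 10.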 Unmarked numbers belong to inactive results. Active and inactive are the calls of the source.

Regarding `N#CC1CCc2c(c(-c3ccc4nc(N)sc4c3)nc3ccc4[nH]ncc4c23)C1` (stereo not drawn), the growth in the assay on HL-60(TB) leukemia is 34.9%.

Regarding `CCCCCCCCN(CCCCCCCC)CCCCCCNc1cc(OC)cc2cccnc12`, the growth in the assay with HL-60(TB) leukemia was 83.6%.

As for `CS(=O)(=O)Nc1cc(-c2ccc3ncnc(Nc4cccc(Cl)c4)c3c2)cnc1Cl`, the growth in the assay with HL-60(TB) leukemia was 2.67% (active).

Turning to `CNC(=O)O/N=C(/C)c1ccc(Cl)cc1`, the growth is 99.3% in the assay with A549/ATCC NSCLC; 90.7% in the assay with 786-0 renal; 114% with DU-145 prostate; 110% with SF-268 CNS; 125% in the assay on SF-539 CNS; 87.4% in the assay on SNB-75 CNS. For the same compound, the growth with SNB-19 CNS was 112%; in the assay on UACC-62 melanoma, 114%; in the assay with SN12C renal, 105%; in the assay on TK-10 renal it was 91.6%; with ACHN renal, 129%; with HL-60(TB) leukemia, 92.1%. The growth was 102% in the assay on OVCAR-8 ovarian; 111% with OVCAR-5 ovarian; 114% with OVCAR-3 ovarian; 109% with NCI/ADR-RES ovarian; 91.8% in the assay with T-47D breast; 98.3% in the assay with MDA-MB-435 melanoma. The growth in the assay on MCF7 breast is 96.6%.

Turning to `CCCCOC(=O)c1ccccc1O`, the growth in the assay on HL-60(TB) leukemia was 93.2%.

Consider `Cc1ccc(/C=C/C(=O)C(=O)/C=C/c2ccc(C)cc2)cc1`, for which the growth with HL-60(TB) leukemia was 93.3%.

As to `CN1CCN(c2c(F)cc(NC3=C(Cl)C(=O)c4ncccc4C3=O)cc2F)CC1`, the growth with HL-60(TB) leukemia was -24.7% (active).

`COc1ccc(-c2nnc(SCC(=O)Nc3ccc(C(=O)/C=C/c4ccc(Cl)cc4)cc3)o2)cc1OC`: the growth with HL-60(TB) leukemia was 93.1%.

In the case of `CCOC(=O)c1sc2nc(-c3cccc(OC)c3)nc(N3CCOCC3)c2c1C`, in the assay on HL-60(TB) leukemia, the growth was 101%.

As to `CCN(CC)c1ccc(/C=N/NC(=O)c2ccccc2Nc2ccnc(C(F)(F)F)c2)c(O)c1`, the growth in the assay with HL-60(TB) leukemia is 60%.

Turning to `CC1(c2ccccc2)CO1` (stereo not drawn), in the assay on HL-60(TB) leukemia, the growth was 105%.

Consider `Cc1c(Cl)cccc1NS(=O)(=O)c1ccccc1`, for which the growth in the assay with HL-60(TB) leukemia is 113%.

In the case of `CC/C(=C(/c1ccc(Cl)cc1)c1ccc(OCCCN(C)C)cc1)c1ccc(OC)cc1`, the growth in the assay with HL-60(TB) leukemia is 46.2%.

For `COC(=O)[C@@H](OC)[C@@H]1Cc2cc3cc(OC4CC(OC5CC(O)C(O)C(C)O5)C(O)C(C)O4)c(C)c(O)c3c(O)c2C(=O)[C@H]1OC1CC(OC2CC(OC3CC(C)(O)C(O)C(C)O3)C(O)C(C)O2)C(O)C(C)O1` (stereo partly drawn), the growth with HL-60(TB) leukemia was -33.5% (active).

As to `c1ccc(Nc2cc(-c3cccnc3)[nH]n2)cc1`, the growth in the assay with HL-60(TB) leukemia was 89.3%.

In the case of `CCCCCSc1ccc2nc(NC(=O)OCC)sc2c1`, the growth with HL-60(TB) leukemia was 4.55% (active).

`[N-]=[N+]=Nc1ncc(-c2ccc(C(F)(F)F)cc2)c(NC2CCCCCC2)n1`: the growth in the assay with HL-60(TB) leukemia is -14.7% [100 µM] (active).

Consider `Cc1c(Cl)cccc1NC(=S)NC(=O)c1ccccc1`, for which the growth in the assay on HL-60(TB) leukemia is 92.9%.

For the compound `CNc1nc(NC)c2cn[nH]c2n1`, in the assay on HL-60(TB) leukemia, the growth is 103%.

In the case of `CNC(=O)c1cc(Oc2ccc3c(c2)sc2nc(-c4ccc(Cl)c(C(F)(F)F)c4)cn23)ccn1`, in the assay on HL-60(TB) leukemia, the growth was 35.8%.

Consider `CC1(C)/C(=C\CO)C2CCC1C2` (stereo not drawn), for which the growth with HL-60(TB) leukemia was 94.1%.

In the case of `CC(CCN1CCN(CCC(C)CC(C)(C)C)C1CC(C)CC(C)(C)C)CC(C)(C)C` (stereo not drawn), the growth in the assay with HL-60(TB) leukemia was 97.8%.

As for `O=S(=O)(Nc1cc(F)cc(F)c1)c1ccc(-c2cnc(C3CC3)o2)cc1`, the growth in the assay with HL-60(TB) leukemia is 9.05% (active).

As to `C=CCOC(=O)C1=C(C)N(CC)C(=O)NC1c1c(Cl)n(C)c2ccccc12` (stereo not drawn), the growth in the assay with HL-60(TB) leukemia is 99.2%.

Consider `C=C1CC[C@@]2(C#N)[C@H]3[C@H](CC[C@@H]2C)[C@@H](C)C[C@@H](CC(C)(C)C#N)[C@H]13`, for which the growth in the assay on HL-60(TB) leukemia is 21.8%.

As to `O=C(Nc1ccc(Br)cc1F)c1cc(Br)ccc1O`, in the assay with HL-60(TB) leukemia, the growth is -23.7% (active).

`CC1(C)CC[C@]2(C(=O)NCC#CCN3CCOCC3)CC[C@]3(C)C(=CC[C@@H]4[C@@]5(C)Cc6c([nH]c7ccccc67)C(C)(C)[C@@H]5CC[C@]43C)[C@@H]2C1`: in the assay on HL-60(TB) leukemia, the growth is 62.7%.

As for `CC(=O)OCC1=CC2OC(=O)C3=COC(OC4OC(CO)C(O)C(O)C4O)C1C32` (stereo not drawn), the growth with HL-60(TB) leukemia is 120%.

For `Cc1ccccc1N=C(N)Nc1ccccc1C` (tested in a mixture with another compound), the growth in the assay with HL-60(TB) leukemia is -25% (active).

For `COc1ccc(/C=N/C2=C(C#N)C(c3ccccc3)c3ccc4ccccc4c3O2)cc1` (stereo not drawn), the growth in the assay with HL-60(TB) leukemia was 1.71% (active).

For `O=c1[nH]c(-c2ccccc2)nc2sc3cc(O)ccc3c12`, the growth in the assay on HL-60(TB) leukemia is -33.5% (active).

As for `CCCc1cc(=O)oc2c(C(=O)CC(C)C)c(O)c(CC=C(C)C)c(O)c12`, the growth in the assay on HL-60(TB) leukemia is 2.72% (active).

`O=C(c1ccc(Cl)cc1)c1ccc(Cl)cc1`: the growth in the assay on HL-60(TB) leukemia is 113%.

As to `Cc1cnc(N)nc1OCC(C)(C)CNC(=O)c1cccc(-c2ccc(S(=O)(=O)Nc3ccc4c(c3)N(C(=O)C3CC3)CCC4)cc2)c1`, the growth in the assay on HL-60(TB) leukemia was 18.2%.

In the case of `O=S(=O)(NCCNc1cc(-c2cn(-c3ccccc3)nc2-c2cccc(O)c2)ccn1)c1ccccc1`, the growth with HL-60(TB) leukemia is 33.9%.

In the case of `COc1cc(C2C=C(c3cccc(NC(C)=O)c3)Nc3ncnn32)cc(OC)c1OC` (stereo not drawn), the growth in the assay with HL-60(TB) leukemia is -35.2% (active).

As to `O=C1CC(N2C(=O)/C(=C/C(Cl)=C\c3ccc([N+](=O)[O-])cc3)SC2=S)C(=O)N1c1ccc(O)cc1` (stereo not drawn), the growth with HL-60(TB) leukemia was -18.7% (active).

Regarding `Cc1ccc2c(n1)C(=O)C(Cl)=C(Nc1ccccc1C(C)C)C2=O`, the growth in the assay with HL-60(TB) leukemia was -15.3% (active).

As to `CCOC(=O)c1ccc(N=Cc2sc(=O)[nH]c2O)cc1`, the growth in the assay on HL-60(TB) leukemia was 101%.

`Brc1ccc(-c2csc(Nc3ccccn3)n2)cc1`: the growth with HL-60(TB) leukemia was 79.2%.

Take `CC1(C)CC[C@]2(C(=O)Nc3ccccn3)CC[C@]3(C)C(=CC[C@@H]4[C@@]5(C)C/C(=C/c6cccnc6)C(=O)C(C)(C)[C@@H]5CC[C@]43C)[C@H]2C1`: in the assay on HL-60(TB) leukemia, the growth was 1.84% (active).

Regarding `O=C(O)C1C[C@](O)(c2ccc(F)cc2)[C@@H](c2ccc(F)cc2)O1` (stereo partly drawn), the growth in the assay with HL-60(TB) leukemia is 91.6%.

As for `CCCCCc1c(C)[nH]c(/C=C2\N=C(c3ccc[nH]3)C=C2Oc2ccccc2)c1C`, the growth with HL-60(TB) leukemia is -49.6% [100 µM] (active).

`CSc1nc(-c2ccco2)c2c(N)[nH]nc2n1`: the growth in the assay with HL-60(TB) leukemia was 82.9%.

Turning to `C[C@@H]1C(=O)N(C[C@@H](Cc2ccccc2)NC(=O)OCc2ccccc2)[C@]1(Cc1ccccc1)C(=O)OCc1ccccc1`, the growth with HL-60(TB) leukemia was 13.1%.
